Results published in PubChem BioAssay (NCATS).
Inconclusive results are not listed. Calls of active or inactive are those of the source. Unless noted, calls follow the shape of the dose curve; as a rule, active = well fitted curve in either direction with a large enough effect (not every such curve was filed as active); inconclusive = small, poorly fitted or top-dose-only effect, or another doubt; inactive = flat fitted curve, though single readings scatter.

How the values were obtained:
[1] = target: Lysosomal acid glucosylceramidase (Homo sapiens) (UniProt P04062); assay: Glucocerebrosidase-p2 (AID 348; in the data active = potency below about 10 µM; also: potency is read from the fitted curve at half-maximal effect); conditions: purified GBA, blue fluorogenic substrate, 40 min
Method in brief: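 Normal human glucocerebrosidase (0.2 nM) with blue fluorogenic substrate (80 uM final) in citrate/phosphate pH 5.9 with 10mM sodium taurocholate, 0.01% tween-20; 40 min RT, NaOH/glycine stop; fluorescence Ex 365/Em 440; AC50 from a titration from 0.6 nM upwards.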

[2] = AP1 Signaling Pathway (AID 357); conditions: ME-180 AP-1-bla reporter, EGF-induced, beta-lactamase ratio, 5 h; at 7.69 µM (top of the series) unless noted;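 also: ME-180 reporter cells stimulated with EGF at its EC50 level; % is scaled to controls: 0 for no effect and ±100 for the full control effect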
Method in brief: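 Modulation of EGF-driven AP-1 transcription was assessed with a beta-lactamase reporter in ME-180 cells. Compound and EC50 EGF were co-incubated 5 hours at 37 °C before 2.5-hour CCF4 loading at room temperature and dual-emission reading.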

[3] = NFAT Signaling Pathway (AID 444); conditions: Jurkat NFAT-bla M1, carbachol, beta-lactamase ratio, 5 h; at 7.69 µM (top of the series) unless noted;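 also: carbachol stimulus at about its EC50 of 1 µM final; % is scaled to controls: 0 for no effect and ±100 for the full control effect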
Method in brief: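 Jurkat cells with NFAT-driven β-lactamase reporter and co-expressed M1 receptor, stimulated with carbachol (final 1 uM, ~EC50), compound titration, 5 h at 37 °C. CCF4 loaded 1 h at RT; 460/530 nm ratio gave %activity and AC50.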

[4] = Stat Signaling Pathway (AID 446); conditions: ME-180 SIE beta-lactamase reporter, IL-6 stimulated, 5 h; at 7.69 µM (top of the series) unless noted;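 also: ME-180 cervical cancer cells given 40 pM IL-6 alongside compound; SIE-controlled beta-lactamase reporter measured as 460/530 nm FRET emission ratio; % is scaled to controls: 0 for no effect and ±100 for the full control effect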
Method in brief: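 FRET read-out (405 nm excitation, 460/530 nm emission) of a beta-lactamase reporter under a STAT-inducible element in ME-180 cervical carcinoma cells. Cells with compound receive 40 pM IL-6 for 5 h. Values are normalised to AC90 stimulation and AC90 JAK-inhibitor controls.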

[5] = target: Glucocorticoid receptor (Homo sapiens) (UniProt P04150); assay: GR-EFC Redistribution (AID 451; calls by dose curve; also: potency is read from the fitted curve at half-maximal effect); conditions: CHO-K1 GR-EFC translocation, beta-gal luminescence, 2 h
Method in brief: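 CHO-K1 cells expressing nuclear EA and GR-ED fragments of b-gal; compounds titrated up to 46 uM final, 2 h at 37 C. GR nuclear translocation read as complemented b-gal luminescence after 1 h RT detection.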

[6] = target: Mitogen-activated protein kinase 10 (Mus musculus) (UniProt Q61831); assay: JNK3 AlphaScreen Assay (AID 530); conditions: JNK3 lysate, c-Jun phosphorylation; series mostly up to 57.1 µM;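 also: kinase came from lysate of stimulated human HepG2 cells; signal reports phosphorylation of biotinylated GST-cJun 1-79 at Ser73 with 10 µM ATP; % is scaled to controls: 0 for no effect and ±100 for the full control effect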
Method in brief: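 HepG2 lysate (IL-1b/TNFa pre-activated) + biotin-GST-cJun 1-79 + anti-pSer73 cJun; cpd titration, 15 min RT; ATP 10 uM start; Tris pH 7.6, MgCl2, DTT, vanadate; beads in EDTA buffer; AlphaScreen.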

[7] = target: 3',5'-cyclic-AMP phosphodiesterase 4B (Homo sapiens) (UniProt Q07343); assay: qHTS Assay for Inhibitors of PDE-IV (AID 607; active = well fitted activation curve with a large enough effect in the main read-out, with a control signal flat, not every such curve was filed as active; also: % of control where 0% means no effect); conditions: HEK293 ACTOne CNG channel cells, membrane potential fluorescence; series mostly up to 22.9 µM
Method in brief: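 Cell-based read-out of cAMP via a modified cyclic nucleotide-gated channel and membrane potential dye (535/590 nm) in HEK293 cells expressing PDE4 endogenously. Compounds tested up to 22.9 uM final; 100 uM RO 20-1724 reference.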

[8] = target: Cytochrome P450 3A4 (Homo sapiens) (UniProt P08684); assay: qHTS Assay for Activators of Cytochrome P450 3A4 (AID 885; active = well fitted curve in the direction sought with a large enough effect; an effect the other way counts as inactive or inconclusive; also: nearly all actives have a fitted effect of over 65% in size); conditions: recombinant CYP3A4, Luciferin-PPXE luminescence, 60 min; series mostly up to 57.1 µM
Method in brief: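 Luminescent readout of luciferin formed from 25 uM Luciferin-PPXE (KM level) by 20 nM CYP3A4 in 200 mM KPO4, with 60 min NADPH-driven reaction at room temperature after 10 min compound exposure. Ketoconazole (57 uM) defined 100% inhibition.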

[9] = qHTS Assay for Lipid Storage Modulators (AID 1519; calls by dose curve); conditions: Drosophila S3 cells, BODIPY lipid droplet/cell ratio, laser cytometry, cells loaded with oleic acid; for activity change, negative = inhibition: at 57.5 µM (top of the series)
Method in brief: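 Cells seeded at 5,000 per well were treated with compounds over a concentration series and loaded with oleic acid (400 uM, as added). Lipid droplet fluorescence (488 nm excitation, 500-530 nm channel) was read by laser-scanning cytometry and normalized to 20 uM Triacsin C.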

[10] = Primary qHTS for small molecule stabilizers of the endoplasmic reticulum resident proteome: Secreted ER Calcium Modulated Protein (SERCaMP) assay (AID 1508630; active = well fitted curve in the direction sought with a large enough effect; an effect the other way counts as inactive or inconclusive; also: % is scaled to controls: 0 for no effect and ±100 for the full control effect); conditions: SH-SY5Y GLuc-SERCaMP (Gaussia luciferase released on ER calcium loss) secretion, thapsigargin, luminescence; series mostly up to 38.4 µM
Method in brief: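 The SH-SY5Y reporter protocol was run at 3 concentrations up to 38.3 uM (primary) or 11 concentrations (follow-up): 16 h compound, 100 nM thapsigargin for 4 h, then extracellular luciferase luminescence.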

[11] = target: Cytochrome P450 3A4 (Homo sapiens) (UniProt P08684); assay: qHTS Assay for Inhibitors and Substrates of Cytochrome P450 3A4 (AID 884; active = well fitted curve in the direction sought with a large enough effect; an effect the other way counts as inactive or inconclusive; also: potency is read from the fitted curve at half-maximal effect; nearly all actives have a fitted effect of over 50% in size); conditions: recombinant CYP3A4, Luciferin-PPXE luminescence; series mostly up to 57.1 µM
Method in brief: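 Luminescent readout of luciferin produced by CYP3A4 (20 nM) dealkylation of Luciferin-PPXE, 25 uM (its KM). NADPH-driven reaction ran 60 min at RT after 10 min compound preincubation; data scaled to 57 uM ketoconazole as 100% inhibition.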

[12] = qHTS Assay for Identification of Small Molecule Agonists for Hypoxia Response Element Signaling Pathway (AID 914; active = well fitted activation curve with a large enough effect in the signal ratio, with a control signal flat, not every such curve was filed as active; the % refers to the signal ratio; also: % of control where 0% means no effect); conditions: ME-180 (cervical carcinoma) HRE-bla reporter, beta-lactamase ratio, CoCl2, 17 h; activation: stronger effect = higher value
Method in brief: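 Cells were plated overnight, pin-dosed with compound in a titration series, co-stimulated with EC50 CoCl2 and incubated 17 hours at 37 degrees Celsius. CCF4 substrate was then loaded, and AC50 values came from the 460nm/530nm ratio.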

[13] = measured here: cell count channel max response
[14] = measured here: lipid channel max response

Lysosomal acid glucosylceramidase (Homo sapiens), sequence (P04062 whole entry, looked up): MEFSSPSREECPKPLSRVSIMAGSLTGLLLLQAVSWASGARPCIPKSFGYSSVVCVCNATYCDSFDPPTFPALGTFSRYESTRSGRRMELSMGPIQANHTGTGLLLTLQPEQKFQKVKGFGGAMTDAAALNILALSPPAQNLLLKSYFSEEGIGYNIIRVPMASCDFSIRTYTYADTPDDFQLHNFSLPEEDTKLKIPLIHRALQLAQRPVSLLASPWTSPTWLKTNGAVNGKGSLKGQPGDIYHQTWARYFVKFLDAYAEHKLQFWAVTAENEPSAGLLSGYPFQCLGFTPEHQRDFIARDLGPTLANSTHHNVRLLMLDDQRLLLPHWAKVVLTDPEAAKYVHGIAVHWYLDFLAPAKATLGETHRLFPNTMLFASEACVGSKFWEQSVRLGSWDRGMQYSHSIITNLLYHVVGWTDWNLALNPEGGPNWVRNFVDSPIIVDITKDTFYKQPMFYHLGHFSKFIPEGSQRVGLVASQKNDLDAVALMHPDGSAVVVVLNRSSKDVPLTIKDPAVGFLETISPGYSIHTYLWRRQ
Cytochrome P450 3A4 (Homo sapiens), sequence (P08684 whole entry, looked up): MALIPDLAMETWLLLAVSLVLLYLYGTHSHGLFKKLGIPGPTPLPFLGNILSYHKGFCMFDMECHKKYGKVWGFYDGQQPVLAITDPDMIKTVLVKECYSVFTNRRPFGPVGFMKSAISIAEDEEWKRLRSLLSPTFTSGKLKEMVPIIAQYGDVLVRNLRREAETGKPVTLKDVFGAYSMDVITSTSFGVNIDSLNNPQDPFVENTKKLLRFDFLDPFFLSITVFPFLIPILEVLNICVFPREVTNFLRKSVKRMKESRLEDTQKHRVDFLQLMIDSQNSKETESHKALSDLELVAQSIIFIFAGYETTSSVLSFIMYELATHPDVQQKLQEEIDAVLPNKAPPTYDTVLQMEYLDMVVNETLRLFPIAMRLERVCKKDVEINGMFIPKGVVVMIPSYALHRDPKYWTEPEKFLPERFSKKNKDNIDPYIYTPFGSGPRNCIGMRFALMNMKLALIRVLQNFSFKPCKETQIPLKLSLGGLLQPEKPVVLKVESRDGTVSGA
3',5'-cyclic-AMP phosphodiesterase 4B (Homo sapiens), sequence (Q07343 whole entry, looked up): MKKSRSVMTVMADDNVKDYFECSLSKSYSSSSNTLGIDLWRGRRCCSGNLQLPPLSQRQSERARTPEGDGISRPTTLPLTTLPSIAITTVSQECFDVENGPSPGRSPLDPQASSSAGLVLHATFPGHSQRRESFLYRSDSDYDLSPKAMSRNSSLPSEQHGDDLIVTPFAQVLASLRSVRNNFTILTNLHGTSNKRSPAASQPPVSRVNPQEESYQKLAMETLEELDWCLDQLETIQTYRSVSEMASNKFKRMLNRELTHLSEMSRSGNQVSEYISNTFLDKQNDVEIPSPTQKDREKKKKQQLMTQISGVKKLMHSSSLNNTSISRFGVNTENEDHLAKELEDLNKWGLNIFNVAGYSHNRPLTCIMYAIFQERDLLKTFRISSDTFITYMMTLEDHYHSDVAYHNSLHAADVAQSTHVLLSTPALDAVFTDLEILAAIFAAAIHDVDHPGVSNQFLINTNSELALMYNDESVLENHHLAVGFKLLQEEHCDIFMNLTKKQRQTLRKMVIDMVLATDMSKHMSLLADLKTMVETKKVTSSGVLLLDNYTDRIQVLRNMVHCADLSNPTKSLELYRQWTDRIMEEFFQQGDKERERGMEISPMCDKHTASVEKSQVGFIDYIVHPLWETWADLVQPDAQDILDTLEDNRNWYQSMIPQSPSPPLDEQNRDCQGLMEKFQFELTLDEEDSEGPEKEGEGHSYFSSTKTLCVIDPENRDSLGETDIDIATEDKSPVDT
Glucocorticoid receptor (Homo sapiens), sequence (P04150 whole entry, looked up, the tested form may be a part): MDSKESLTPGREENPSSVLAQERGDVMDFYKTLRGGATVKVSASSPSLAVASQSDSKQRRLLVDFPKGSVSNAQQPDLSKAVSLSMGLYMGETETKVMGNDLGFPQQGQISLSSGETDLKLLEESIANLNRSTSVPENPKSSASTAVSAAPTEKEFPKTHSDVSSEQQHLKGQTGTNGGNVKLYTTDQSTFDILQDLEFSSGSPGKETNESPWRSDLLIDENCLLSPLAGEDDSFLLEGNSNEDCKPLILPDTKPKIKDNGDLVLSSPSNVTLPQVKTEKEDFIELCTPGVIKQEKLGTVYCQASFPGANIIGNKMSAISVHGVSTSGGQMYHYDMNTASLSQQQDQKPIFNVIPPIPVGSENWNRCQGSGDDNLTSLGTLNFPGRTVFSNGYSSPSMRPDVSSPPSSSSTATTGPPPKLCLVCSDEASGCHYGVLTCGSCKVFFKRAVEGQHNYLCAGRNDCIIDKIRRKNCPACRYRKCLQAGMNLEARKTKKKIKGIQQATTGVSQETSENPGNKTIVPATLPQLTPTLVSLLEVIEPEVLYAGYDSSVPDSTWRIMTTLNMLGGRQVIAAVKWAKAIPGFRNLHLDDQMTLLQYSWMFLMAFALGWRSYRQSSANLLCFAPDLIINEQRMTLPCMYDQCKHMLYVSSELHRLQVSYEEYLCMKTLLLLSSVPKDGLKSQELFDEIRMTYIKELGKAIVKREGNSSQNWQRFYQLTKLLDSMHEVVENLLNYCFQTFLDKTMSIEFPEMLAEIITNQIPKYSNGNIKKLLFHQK

Structure (SMILES) | Potency [1] | activity change, negative = inhibition [2] | activity change, negative = inhibition [3] | activity, negative = inhibition [4] | Potency [5] | Potency [6] | Potency [7] | Potency [8] | activity change, negative = inhibition [9] | max response [9, 13] [%] | max response [9, 14] [%] | outcome [10] | Potency [11] | activation [12]
CC(=O)N1CCC2(CCCN(Cc3cc(C(F)(F)F)cc(C(F)(F)F)c3)C2)CC1 | > 11.4 µM (inactive) | 7.77% (inactive) | 23.8% (inactive) | -2.82% (inactive) | > 46 µM (inactive) | inactive | inactive | inactive | 4.05% (inactive) | 1.79 | 9.32 | inactive | – | –
COC(=O)N1CCC[C@@]2(CCN(c3ccccc3)C2)C1 | > 11.4 µM (inactive) | -10.2% (inactive) | -9.75% (inactive) | 7.98% (inactive) | > 46 µM (inactive) | inactive | inactive | – | -12.5% (inactive) | 14 | -1.29 | inactive | – | –
Cc1noc(C)c1C(=O)N1CCC[C@@]2(CCN(C(=O)Nc3ccccc3)C2)C1 | > 11.4 µM (inactive) | -22.6% (inactive) | 19.8% (inactive) | -2.21% (inactive) | > 46 µM (inactive) | inactive | inactive | inactive | 3.24% (inactive) | 3.75 | 7.38 | inactive | – | –
COc1ccc(NC(=O)N2CCCC3(CCN(C(=O)c4ccncc4)CC3)C2)cc1 | > 11.4 µM (inactive) | -8.03% (inactive) | -13.4% (inactive) | -2.92% (inactive) | > 46 µM (inactive) | inactive | inactive | – | 4.52% (inactive) | 10.2 | 18.3 | inactive | – | –
COc1ccccc1CN1CC[C@@]2(CCCN(C(=O)c3ccncc3)C2)C1 | > 11.4 µM (inactive) | -11.5% (inactive) | 3.54% (inactive) | 0.423% (inactive) | – | inactive | inactive | – | 3.67% (inactive) | 8.53 | 14.1 | inactive | – | –
COc1ccc(C(=O)N2CCC[C@@]3(CCN(CC(C)C)C3)C2)cc1 | > 11.4 µM (inactive) | -12.8% (inactive) | -2.79% (inactive) | -10.6% (inactive) | > 46 µM (inactive) | inactive | inactive | inactive | 2.82% (inactive) | 8.22 | 13.2 | inactive | 7.94 µM (active) | –
O=C(c1cccc(F)c1)N1CCC[C@@]2(CCN(c3ccccn3)C2)C1 | > 11.4 µM (inactive) | -17% (inactive) | -7.81% (inactive) | -6.48% (inactive) | > 46 µM (inactive) | inactive | inactive | – | 6.88% (inactive) | 12.7 | 23.1 | inactive | – | –
c1ccc(-c2cccc(N3CCCC4(CCNCC4)C3)c2)cc1 | > 11.4 µM (inactive) | 11.2% (inactive) | -11% (inactive) | 8.57% (inactive) | > 46 µM (inactive) | inactive | inactive | – | 2.43% (inactive) | -2.04 | 1.36 | inactive | – | –
COc1ccc(C(=O)N2CCC3(CC2)CN(c2ncccn2)C3)cc1 | > 11.4 µM (inactive) | -9.3% (inactive) | 13.7% (inactive) | -24.2% (inactive) | > 46 µM (inactive) | – | inactive | – | 1.87% (inactive) | 12.3 | 16.8 | inactive | – | –
O=C(Nc1ccccc1)N1CC2(CCN(S(=O)(=O)c3ccccc3)CC2)C1 | > 11.4 µM (inactive) | -1.41% (inactive) | 16.1% (inactive) | -2.14% (inactive) | > 46 µM (inactive) | inactive | inactive | – | -5.83% (inactive) | 0.332 | -5.36 | inactive | – | -12.4% (inactive)
COc1ccc(NC(=O)N2CC[C@@]3(CCCN(S(C)(=O)=O)C3)C2)cc1 | > 11.4 µM (inactive) | -12.7% (inactive) | 4.27% (inactive) | -1.03% (inactive) | > 46 µM (inactive) | inactive | inactive | inactive | 4.71% (inactive) | 8.24 | 15.1 | inactive | – | –
COCC(=O)N1CCC2(CC1)CN(c1ccc(-c3ccccc3)cc1)C2 | > 11.4 µM (inactive) | 2.14% (inactive) | 14.1% (inactive) | -17.6% (inactive) | > 46 µM (inactive) | inactive | inactive | – | 2.72% (inactive) | -7.54 | -3.13 | inactive | – | –
CC(=O)N1CCC2(CC1)CN(c1cccc(-c3ccccc3)c1)C2 | > 11.4 µM (inactive) | -4.65% (inactive) | 16.1% (inactive) | 1.02% (inactive) | > 46 µM (inactive) | inactive | inactive | – | 6.04% (inactive) | 6.96 | 17.4 | inactive | – | –
COCC(=O)N1CCC[C@@]2(CCN(c3ccccn3)C2)C1 | > 11.4 µM (inactive) | -4.6% (inactive) | -11.3% (inactive) | -4.62% (inactive) | > 46 µM (inactive) | inactive | inactive | – | 2.24% (inactive) | -4.94 | -1.36 | inactive | – | –
